According to PubChem BioAssay AID1159580 (chemical genetic matrix, 2015):
“And” between values parts separate entries of the source, which are not always exact repeats. Equal entries are not always repeated. Screen size: about 5,500 compounds; about 2,000 (36%) were called active. About 18% were inconclusive and are not listed. Rule as the data show it: active = normalized growth mostly below about 0.91 (no sharp cut-off); inconclusive = no clear call, values can overlap the other calls; inactive = mostly above about 0.92. Some of the results follow.

Experiment: chemical genetic growth profiling, strain panel (AID 1159580);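 also: tested at 20 µM; growth read once vehicle control cultures reached saturation at 30 °C; 1 = growth at the plate median or of vehicle wells; lower values mean less growth of the strain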
Details: S. cerevisiae deletion strains, growth OD

Measured: normalized growth

COC(=O)C[C@H]1C(C)(C)C(=O)[C@@H]2CC3=C4CC(=O)O[C@@H](c5ccoc5)[C@]4(C)CCC3[C@@]1(C)C2=O (stereo not given in full)
inactive: locus YAL021C, strain ccr4, stronger effect = lower value 0.972 | locus YAL026C, strain drs2, stronger effect = lower value 0.983 | locus YAL030W, strain snc1, stronger effect = lower value 1 | locus YBL061C, strain skt5, stronger effect = lower value 0.997 | locus YBR009C, strain hhf1, stronger effect = lower value 0.987 | locus YBR021W, strain FUR4, stronger effect = lower value 0.986 | locus YBR023C, strain chs3, stronger effect = lower value 1 | locus YBR171W, strain sec66, stronger effect = lower value 0.992 | locus YBR229C, strain ROT2, stronger effect = lower value 1 | locus YBR231C, strain swc5, stronger effect = lower value 1.01 | locus YBR279W, strain paf1, stronger effect = lower value 0.993 | locus YCL011C, strain gbp2, stronger effect = lower value 1 | locus YCL016C, strain dcc1, stronger effect = lower value 0.996 | locus YCL029C, strain bik1, stronger effect = lower value 0.998 | locus YCL061C, strain MRC1, stronger effect = lower value 0.988 | locus YCL069W, strain vba3, stronger effect = lower value 0.987 | locus YCR088W, strain abp1, stronger effect = lower value 0.988 | locus YDL005C, strain med2, stronger effect = lower value 0.975 | locus YDL035C, strain GPR1, stronger effect = lower value 1.01 | locus YDL040C, strain nat1, stronger effect = lower value 0.995 | locus YDL074C, strain BRE1, stronger effect = lower value 1.02 | locus YDL101C, strain DUN1, stronger effect = lower value 1.01 | locus YDL134C, strain PPH21, stronger effect = lower value 1.01 | locus YDL185W, strain tfp1, stronger effect = lower value 1.02 | locus YDL192W, strain arf1, stronger effect = lower value 1.01 | locus YDR001C, strain nth1, stronger effect = lower value 0.982 | locus YDR069C, strain doa4, stronger effect = lower value 0.982 | locus YDR101C, strain arx1, stronger effect = lower value 0.993 | locus YDR137W, strain rgp1, stronger effect = lower value 0.867 | locus YDR159W, strain sac3, stronger effect = lower value 0.999 | locus YDR162C, strain NBP2, stronger effect = lower value 1 | locus YDR195W, strain ref2 0.972 | locus YDR297W, strain sur2, stronger effect = lower value 0.996 | locus YDR318W, strain mcm21, stronger effect = lower value 1.01 | locus YDR334W, strain swr1, stronger effect = lower value 0.986 | locus YDR335W, strain msn5, stronger effect = lower value 0.985 | locus YDR388W, stronger effect = lower value 1.01 | locus YDR392W, strain spt3, stronger effect = lower value 0.989 | locus YDR502C, strain sam2, stronger effect = lower value 1 | locus YEL003W, strain gim4, stronger effect = lower value 0.996 | locus YEL037C, strain rad23, stronger effect = lower value 0.985 | locus YEL061C, strain CIN8 (second series), stronger effect = lower value 0.985 | locus YEL061C, strain CIN8, stronger effect = lower value 1 | locus YER015W, strain faa2, stronger effect = lower value 1 | locus YER016W, strain bim1, stronger effect = lower value 0.996 | locus YER110C, stronger effect = lower value 1.01 | locus YER111C, strain swi4, stronger effect = lower value 0.985 | locus YER155C, strain BEM2 (second series), stronger effect = lower value 1 | locus YER155C, strain BEM2, stronger effect = lower value 0.997 | locus YER167W, strain BCK2, stronger effect = lower value 1 | locus YFR010W, strain ubp6, stronger effect = lower value 0.978 | locus YGL078C, strain dbp3, stronger effect = lower value 1.02 | locus YGL086W, strain mad1, stronger effect = lower value 0.982 | locus YGL167C, strain pmr1, stronger effect = lower value 0.995 | locus YGL173C, strain kem1, stronger effect = lower value 0.994 | locus YGL227W, strain vid30, stronger effect = lower value 1 | locus YGL240W, strain doc1, stronger effect = lower value 1.02 | locus YGL248W, strain PDE1, stronger effect = lower value 1.01 | locus YGL253W, strain hxk2, stronger effect = lower value 0.995 | locus YGR078C, strain PAC10, stronger effect = lower value 1.01 | locus YGR135W, strain pre9, stronger effect = lower value 1.02 | locus YGR229C, strain SMI1, stronger effect = lower value 1.01 | locus YGR252W, strain gcn5, stronger effect = lower value 1.03 | locus YHR013C, strain ard1, stronger effect = lower value 0.977 | locus YHR027C, strain rpn1, stronger effect = lower value 0.974 | locus YHR030C, strain SLT2, stronger effect = lower value 1.01 and 0.964 | locus YHR079C, strain IRE1 (second series), stronger effect = lower value 1 | locus YHR079C, strain IRE1, stronger effect = lower value 0.976 | locus YHR094C, strain hxt1, stronger effect = lower value 1.01 | locus YHR129C, strain ARP1, stronger effect = lower value 0.999 | locus YHR142W, strain chs7, stronger effect = lower value 0.996 | locus YHR200W, strain rpn10, stronger effect = lower value 1 | locus YIL066C, strain RNR3, stronger effect = lower value 1.01 | locus YIL073C, strain SPO22, stronger effect = lower value 1.06 | locus YIL125W, strain kgd1, stronger effect = lower value 1.01 | locus YIR030C, strain dcg1, stronger effect = lower value 1.01 | locus YJL092W, strain hpr5, stronger effect = lower value 0.993 | locus YJL095W, strain BCK1 (second series), stronger effect = lower value 0.992 | locus YJL095W, strain BCK1, stronger effect = lower value 1.02 and 0.974 | locus YJL115W, strain asf1, stronger effect = lower value 0.978 | locus YJL129C, strain trk1, stronger effect = lower value 0.971 | locus YJL134W, strain LCB3, stronger effect = lower value 1.01 | locus YJL154C, strain vps35, stronger effect = lower value 0.983 | locus YJL164C, strain tpk1, stronger effect = lower value 1 | locus YJL166W, strain qcr8, stronger effect = lower value 1.01 | locus YJL168C, strain set2, stronger effect = lower value 1.01 | locus YJL187C, strain SWE1 (second series), stronger effect = lower value 1.02 | locus YJL187C, strain SWE1, stronger effect = lower value 0.991 | locus YJR066W, strain TOR1, stronger effect = lower value 0.918 | locus YKL009W, strain mrt4, stronger effect = lower value 0.999 | locus YKL068W, stronger effect = lower value 1.01 | locus YKL085W, strain MDH1 (second series), stronger effect = lower value 0.995 | locus YKL085W, strain MDH1, stronger effect = lower value 0.995 | locus YKL160W, strain elf1, stronger effect = lower value 0.996 | locus YKL190W, strain CNB1, stronger effect = lower value 1.01 | locus YKR001C, strain vps1, stronger effect = lower value 1.02 | locus YKR026C, strain gcn3, stronger effect = lower value 0.994 | locus YKR091W, strain srl3, stronger effect = lower value 0.992 | locus YLL001W, strain dnm1, stronger effect = lower value 0.983 | locus YLL026W, stronger effect = lower value 0.991 | locus YLL041C, strain sdh2, stronger effect = lower value 0.991 | locus YLR027C, strain aat2, stronger effect = lower value 0.998 | locus YLR039C, strain RIC1, stronger effect = lower value 0.988 | locus YLR058C, strain SHM2, stronger effect = lower value 1 | locus YLR102C, strain apc9, stronger effect = lower value 1.01 | locus YLR113W, strain HOG1, stronger effect = lower value 1.01 | locus YLR221C, strain rsa3, stronger effect = lower value 0.998 | locus YLR258W, strain gsy2, stronger effect = lower value 0.988 | locus YLR262C, strain YPT6 (second series), stronger effect = lower value 0.912 | locus YLR268W, strain sec22, stronger effect = lower value 1 | locus YLR320W, strain mms22, stronger effect = lower value 1.01 | locus YLR330W, strain CHS5, stronger effect = lower value 1 | locus YLR342W, strain FKS1, stronger effect = lower value 0.998 | locus YLR357W, strain rsc2, stronger effect = lower value 1.01 | locus YLR370C, strain arc18, stronger effect = lower value 0.988 | locus YLR371W, strain rom2, stronger effect = lower value 1.01 | locus YLR384C, strain iki3, stronger effect = lower value 0.993 | locus YLR418C, strain cdc73, stronger effect = lower value 1.03 | locus YML016C, strain PPZ1, stronger effect = lower value 0.998 | locus YML032C, strain rad52, stronger effect = lower value 0.997 | locus YML120C, strain ndi1, stronger effect = lower value 0.995 | locus YML124C, strain tub3, stronger effect = lower value 1.01 | locus YMR058W, strain fet3, stronger effect = lower value 0.981 | locus YMR078C, strain ctf18, stronger effect = lower value 1.02 | locus YMR125W, strain sto1, stronger effect = lower value 0.982 | locus YMR129W, stronger effect = lower value 0.998 | locus YMR205C, strain PFK2, stronger effect = lower value 0.988 | locus YMR223W, strain ubp8, stronger effect = lower value 0.999 | locus YMR231W, strain pep5, stronger effect = lower value 0.98 | locus YMR307W, strain GAS1, stronger effect = lower value 0.96 | locus YNL067W, strain RPL9B, stronger effect = lower value 1.02 | locus YNL071W, strain lat1, stronger effect = lower value 0.989 | locus YNL183C, strain NPR1, stronger effect = lower value 0.963 | locus YNL209W, strain ssb2, stronger effect = lower value 0.996 | locus YNL233W, strain BNI4, stronger effect = lower value 1.03 | locus YNL248C, strain rpa49, stronger effect = lower value 0.982 | locus YNL250W, strain rad50, stronger effect = lower value 0.998 | locus YNL271C, strain bni1, stronger effect = lower value 1.01 | locus YNL298W, strain CLA4, stronger effect = lower value 1.03 | locus YNL307C, strain MCK1, stronger effect = lower value 1.01 | locus YNL322C, strain KRE1 (second series), stronger effect = lower value 0.996 | locus YNR049C, strain mso1, stronger effect = lower value 0.987 | locus YNR052C, strain pop2, stronger effect = lower value 1.01 | locus YOL012C, strain htz1 0.887 | locus YOL147C, strain pex11, stronger effect = lower value 1.01 | locus YOR001W, strain rrp6, stronger effect = lower value 0.985 | locus YOR061W, strain CKA2, stronger effect = lower value 1 | locus YOR069W, strain VPS5, stronger effect = lower value 1 | locus YOR070C, strain gyp1, stronger effect = lower value 0.991 | locus YOR080W, strain dia2, stronger effect = lower value 0.995 | locus YOR083W, strain WHI5, stronger effect = lower value 0.996 | locus YOR106W, strain vam3, stronger effect = lower value 0.991 | locus YOR136W, strain idh2, stronger effect = lower value 1.01 | locus YOR144C, strain elg1, stronger effect = lower value 1 | locus YOR184W, strain ser1, stronger effect = lower value 1 | locus YOR231W, strain MKK1, stronger effect = lower value 0.979 | locus YOR265W, strain rbl2, stronger effect = lower value 0.987 | locus YOR270C, strain vph1, stronger effect = lower value 0.941 | locus YOR290C, strain snf2, stronger effect = lower value 1 | locus YOR316C, strain cot1, stronger effect = lower value 1.01 | locus YPL051W, strain arl3, stronger effect = lower value 0.992 | locus YPL078C, strain atp4, stronger effect = lower value 0.987 | locus YPL106C, strain sse1, stronger effect = lower value 1.04 | locus YPL240C, strain hsp82, stronger effect = lower value 0.998 | locus YPL256C, strain CLN2, stronger effect = lower value 0.97 | locus YPR119W, strain clb2, stronger effect = lower value 1.01 | locus YPR141C, strain kar3, stronger effect = lower value 1.01 | locus YPR163C, strain tif3, stronger effect = lower value 1.01 | locus YPR167C, strain met16, stronger effect = lower value 1.01 | strain wtn01, stronger effect = lower value 0.981
